Data from PubChem BioAssay (NCATS).
Records with an inconclusive call do not appear. A call without a number means that no potency is given here. The source made the active and inactive calls. The call rests on the fitted dose curve; tested in HEK293 reporter line.

Experiment: qHTS for Inhibitors of the Functional Ribonucleoprotein Complex (vRNP) of Lymphocytic Choriomeningitis Arenaviruses (LCMV): Viability assay - alamar blue signal for LCMV Primary Screen (AID 1347085); further: nearly all actives have a fitted effect of over 80% in size
Conditions: alamar blue viability counter-screen, LCMV vRNP screen cells; series mostly up to 57.5 µM

Row | SMILES | Potency
1 | O=C(CCCN1CCC(O)(c2ccc(Br)cc2)CC1)c1ccc(F)cc1 | inactive
2 | CCCCN(CCCC)C(C(N)=O)c1ccc(OC)cc1 (centres undefined) | inactive
3 | O=C(Nc1ccc(S(=O)(=O)N2CCOCC2)cc1)c1cc(Cl)ccc1NS(=O)(=O)c1ccc(Cl)s1 | inactive
4 | CO[C@@H]1[C@@H](O[C@@H]2O[C@H](C)[C@@H](O[C@H]3C[C@@](C)(O)[C@@H](O)[C@H](C)O3)[C@H](N(C)C)[C@H]2O)[C@@H](CC=O)C[C@@H](C)[C@@H](O[C@@H]2CC[C@H](N(C)C)[C@@H](C)O2)/C=C/C=C/C[C@@H](C)OC(=O)C[C@H]1OC(C)=O | inactive
5 | CO[C@]1(NC(=O)CSC(F)F)C(=O)N2C(C(=O)O)=C(CSc3nnnn3CCO)CO[C@H]21 | inactive
6 | CCCCCN(CCCCC)C(=O)C(CCC(=O)O)NC(=O)c1ccc(Cl)c(Cl)c1 (centres undefined) | inactive
7 | CN(C(=O)c1c(O)c2ccccc2n(C)c1=O)c1ccccc1 | inactive
8 | Oc1c(I)cc(Cl)c2cccnc12 | inactive
9 | O=C(O)CCC(=O)Nc1ccc(S(=O)(=O)Nc2nccs2)cc1 | inactive
10 | CCCCCCCCCCCCCCC[C@H](O)[C@@H](N)CO | inactive
11 | Oc1ccc(Cl)cc1Sc1cc(Cl)ccc1O | inactive
12 | NNc1nnc(NN)c2ccccc12 | inactive
13 | COc1cc2c(cc1OC)C(C(C(=O)N(CCc1ccc(OC)c(OC)c1OC)CCc1ccc(OC)c(OC)c1OC)c1ccccc1)=NCC2 (centres undefined) | inactive
14 | CCCCC1(COC(=O)CCC(=O)O)C(=O)N(c2ccccc2)N(c2ccccc2)C1=O | inactive
15 | CCOC(=O)C(=O)CCc1ccccc1 | inactive
16 | O=C1CC2(CCCC2)CC(=O)N1CCNCC1COc2ccccc2O1 (centres undefined) | inactive
17 | CCN1C(=O)c2ccccc2C1Nc1ccc(OCCN2CCCCC2)cc1 (centres undefined) | inactive
18 | C[N+](C)(C)CCCCCCCCCC[N+](C)(C)C | inactive
19 | O=C1c2ccccc2S(=O)(=O)N1CCCCN1CCN(c2ncccn2)CC1 | inactive
20 | N=C(N)c1ccc2cc(OC(=O)c3ccc(N=C(N)N)cc3)ccc2c1 | inactive

Row | SMILES | Potency
21 | CCC1NC(=O)c2cc(S(N)(=O)=O)c(Cl)cc2N1 (centres undefined) | inactive
22 | CN(CCCN1c2ccccc2CCc2ccccc21)CC(=O)c1ccc(Cl)cc1 | inactive
23 | CCCCCCCCNC(C)C(O)c1ccc(SC(C)C)cc1 (centres undefined) | inactive
24 | CC(=O)Oc1c(C)c(C)c2c(c1C)CC[C@@](C)(CCC[C@H](C)CCC[C@H](C)CCCC(C)C)O2 | inactive
25 | Cc1c(N)c(=O)n(-c2ccccc2)n1C | inactive
26 | C[C@@H]1CCN(C(=O)[C@H](CCCN=C(N)N)NS(=O)(=O)c2cccc3c2NC[C@H](C)C3)[C@@H](C(=O)O)C1 | inactive
27 | CCCCN1CCCC[C@H]1C(=O)Nc1c(C)cccc1C | inactive
28 | CCN(CC)CCOCCOC(=O)C1(c2ccccc2)CCCC1 | inactive
29 | C[C@]12CC[C@@H]3c4ccc(O)cc4CC[C@H]3[C@@H]1C[C@@H](O)[C@@H]2O | inactive
30 | OC(CN1CCC(Cc2ccc(F)cc2)CC1)c1ccc(Cl)cc1 (centres undefined) | inactive
31 | Clc1ccc(Cn2c(CN3CCCC3)nc3ccccc32)cc1 | inactive
32 | c1ccc(CN(CC2=NCCN2)c2ccccc2)cc1 | inactive
33 | CC(C(O)c1ccc(O)cc1)N1CCC(Cc2ccccc2)CC1 (centres undefined) | inactive
34 | Nc1ccc(S(=O)(=O)Nc2cnc3ccccc3n2)cc1 | inactive
35 | OC(CCCN1CCCCC1)(c1ccccc1)c1ccccc1 | inactive
36 | C[N+]12CCC(CC1)C(OC(=O)C(O)(c1ccccc1)c1ccccc1)C2 (centres undefined) | inactive
37 | CC(=O)c1ccc2c(c1)N(CCCN1CCC(CCO)CC1)c1ccccc1S2 | inactive
38 | O=C(/C=C/c1ccccc1)NCCO | inactive
39 | CN(C)C(=O)Oc1cccc([N+](C)(C)C)c1 | inactive
